The list is not random: actives were taken first. Their share in the collection is about 5.4%.
SKKanGAS inh: S. pyogenes SKKanGAS growth inhibitors in kanamycin, primary screen, streptokinase expression inhibitor project, SKKanGAS strain, BacTiter-Glo luminescence; 6 h; inhibition, % at 7.5 µM; 300,000 compounds, 1.3% hits; AID 1662, 2009;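 active means mean replicate score, as percent of positive control median, at least 50; inconclusive means mean below 50 but one replicate at or above 50; inactive means mean and every replicate below 50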;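 further: strain carries kanamycin resistance gene driven by streptokinase promoter and grows in 40 µg/ml kanamycin; loss of luminescence reflects streptokinase promoter inhibition or plain growth inhibition; 0% = median of DMSO wells and 100% = positive control at its reference dose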
Beta apoptosis: inhibitors of cytokine-induced beta cell apoptosis, primary screen, luminescence | INS-1E cytokine-induced death, ATP luminescence, 48 h; percent of positive-control rescue, neutral wells zero | protection from apoptosis, % (no concentration beside the values) | 300,000 compounds, 0.8% hits;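 active means Every replicate reaches about 75%, or at least half do and their mean reaches it too, limit read from the data; inconclusive means At least half of replicates reach the limit but their mean does not; inactive means Under half of replicates reach the limit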;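 further: 0% = cytokine-treated negative control wells and 100% = positive control rescue; higher means more ATP so stronger rescue from cytokine killing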
CSC inhib: cancer stem cell viability inhibitors, primary screen, luminescence. cancer stem cell-like cells viability. inhibition, % at 7.5 µM. 300,000 compounds, 1.1% hits; in the data active means inhibition above about 75%; inconclusive means no clear call, values can overlap the other calls; tested in HMLE shEcad cells
MPTP inh: mitochondrial permeability transition pore inhibitors, primary screen, biochemical, isolated mouse mitochondria, absorbance. Ca2+ swelling absorbance, 30 min. inhibition, % at 10 µM. 360,000 compounds, 1.4% hits;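 active means inhibition of 50% or more, scaled per plate between neutral and stimulator controls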;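 further: 0% = DMSO wells given calcium and 100% = 1 mM EGTA wells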
Mdm2-MdmX inh: inhibitors of human Mdm2-MdmX association, primary screen, cell-based, luminescence, split luciferase, SaOS-2, uHTS. inhibition, % at 8 µM. Protein Mdm4 (Homo sapiens) + E3 ubiquitin-protein ligase Mdm2 (Homo sapiens), …. SaOS-2 split-luciferase Mdm2/MdmX complementation. AID 485346, 2010. 330,000 compounds, 3% hits;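 active means inhibition of at least 50% at 8 µM in the primary screen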
Calb FLC: C. albicans growth inhibition with fluconazole, primary screen, CaCi-2 strain, Alamar Blue fluorescence | 300,000 compounds, 0.57% hits | growth inhibition, % (test concentration not listed) | C. albicans CaCi-2 (fluconazole-resistant clinical isolate) + fluconazole, 48 h;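 active means growth inhibition above about 58% in most replicates, limit read from the data, passing the limit was not always enough; inconclusive means exactly half the replicates above a set limit; inactive means most replicates below a set limit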;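 further: all wells also contain fluconazole at 8 µg/ml as a sub-toxic cotreatment; 0% = median of DMSO wells and 100% = median of geldanamycin control wells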
Active calls of the source: *; ? = inconclusive; / = no result shown.

SMILES | SKKanGAS inh | Beta apoptosis | CSC inhib | MPTP inh | Mdm2-MdmX inh | Calb FLC
NC(=O)c1ccc(C23CC4CC(CC(C4)C2)C3)o1 | -7.2 | / | / | 2.5 | 20.6 | -38.0
Cc1ccc(N=Nc2c(N)[nH]n3c(=O)cc(-c4ccccc4)nc23)cc1 | / | 5.6 | / | 5.5 | 49.6 | -28.3
COc1ccc(/C=C/C(=O)c2ccncc2)c2ccccc12 | 1.7 | 99.8* | 176.4* | 3.6 | 35.1 | 34.5
CC(=O)Nc1ccc(C2C(=O)c3ccccc3C2=O)cc1 | 50.9* | -4.3 | -1.4 | 1.6 | 9.6 | 8.2
O=C(OCc1c(-c2ccccc2)ncc2ccccc12)c1cccc(Br)c1 | / | 6.6 | 33.8 | -0.6 | 37.5 | /
Cc1ccc(O)c(C(=O)CC(=O)c2ccc(C(C)(C)C)cc2)c1 | 94.5* | 3.4 | 10.1 | 2.5 | 18.7 | -2.2
COc1cc2cc(C(=O)N3CCOCC3)cc(-c3ccc(C)cc3)c2cc1OC | -1.9 | 101.4* | -2.1 | 1.2 | 18.7 | -6.2
C/C(N)=C(/C#N)C(=O)COC(=O)c1cc(-c2ccc(Br)cc2)nc2ccccc12 | 70.1* | 1.0 | 49.3 | 0.5 | / | -7.0
CC(=O)Nc1ccc(OCC(O)CN2CCN(c3ccc(C)c(Cl)c3)CC2)cc1 (configuration not stated) | 0.2 | 12.2 | 119.8* | -0.4 | 0.4 | 0.2
CN(C)CCNC(=O)c1cccc(-c2cnc3c(NC=O)cc(-c4ccc(C(=O)N5CCOCC5)cc4)cn23)c1 | / | / | / | -2.8 | / | /
COc1ccccc1C1CN(c2ccc(F)cc2F)N=C1c1cccs1 (configuration not stated) | 31.7 | 4.1 | 12.2 | 3.9 | 17.5 | 6.4
COc1cc(/C=N/NC(N)=S)ccc1OCc1ccc(C)cc1 | -0.7 | 34.5 | 76.1* | 2.1 | 5.6 | 17.8
COc1cc(/C=N/NC(N)=S)ccc1OC(=O)c1ccc(C)cc1 | -0.8 | 6.0 | 1.1 | -0.2 | 21.9 | 3.0
Cc1ccc(NC(=S)N(Cc2ccc(Br)cc2)Cc2ccc(C(=O)O)cc2)cc1C | 52.8* | -0.1 | 4.1 | -0.8 | -25.7 | 13.1
NS(=O)(=O)c1ccc(N2N=C(c3ccccc3)CC2c2ccc(F)cc2)cc1 (configuration not stated) | 63.9* | 6.9 | 9.9 | 2.6 | 17.7 | 27.9
Cc1cc(C)c2nc(N3C(=O)C(O)=C(C(=O)c4ccco4)C3c3ccco3)sc2c1 (configuration not stated) | 78.4* | -2.0 | 13.1 | 0.8 | -15.0 | -2.1
O=C(Oc1c(Cl)cc(Cl)c2cccnc12)N1CCOCC1 | 25.9 | -2.7 | -14.1 | 0.1 | -18.4 | 91.7*
NNC(=O)Cn1c(-c2nonc2N)nc2ccccc21 | 2.4 | -8.6 | 10.3 | -0.7 | -9.4 | -0.7
O=C(COc1ccccc1Cl)Nc1cc(Cl)ccc1Oc1ccccc1 | -7.9 | 5.6 | 89.1* | 4.7 | -4.8 | -2.7
Cc1cc(C(=O)Nc2ccccn2)cs1 | 6.6 | -17.4 | 8.1 | -0.2 | -42.5 | 8.4
CCCn1c(N)c(C(=O)CSc2nc3ccccc3c(=O)n2Cc2ccccc2)c(=O)[nH]c1=O | 11.7 | 5.3 | 19.8 | -1.4 | 14.5 | 2.9
COc1ccccc1-n1nc(C)c(-c2ccccc2)c1N | -1.5 | 0.7 | -6.2 | -1.9 | 10.9 | -1.1
COc1ccc(CC(=O)N2CCC(n3nccc3NC(=O)C3CCOC3)CC2)cc1 (configuration not stated) | -7.3 | -9.0 | -14.1 | -0.8 | 16.8 | 3.4
CCCCOC(=O)Cn1c(=O)n(CC(=O)OCCCC)c2ccccc21 | 6.1 | -4.1 | -2.1 | -1.5 | -8.5 | -1.6
O=C(COc1ccccc1)NNC(=S)NC(=O)c1ccc(Cl)cc1Cl | 77.2* | -1.6 | -3.4 | / | 15.2 | 104.5*
COc1ccc(NC(=O)c2ccc(NCCCN3CCOCC3)c([N+](=O)[O-])c2)cc1 | 1.7 | -3.9 | -3.0 | -2.5 | 4.7 | 2.0
Cc1nc(N/N=C/c2ccccn2)sc1C | / | 110.0* | 69.8 | / | / | /
COc1ccccc1C(=O)Nc1ccc(C(=O)Nc2ccccc2C(=O)O)cc1 | 49.8* | -0.6 | -3.5 | 0.6 | 33.1 | 26.4
CCOc1ccc(N2C(N)=NC(N)=NC2(C)C)cc1 | 95.1* | 2.7 | 0.7 | -4.5 | 8.9 | -2.3
Cc1cc2c(cc1C)N(C(=O)CSC1=NCCS1)C(C)(C)c1ssc(=S)c1-2 | -2.1 | -3.9 | / | 0.9 | 42.7 | 5.3

Assay outcomes from PubChem.
